Test results published in the OligoGym collection.
Note: reference of the scale not given here.

The sequences below were run against PPP2R2B (assay: pooled miR-30 sensor sort-seq; sequence = guide strand). Details: shRNA.
Sequence TCTGTTGCTTGGATCTTCCGGC has a sensor-assay potency score (higher = more potent) of 0.454. TTTTACTCTCCTGCTCTCGTTG gave a sensor-assay potency score (higher = more potent) of -0.655. For TAAACTCTTCAGGTAATCGAAC, the sensor-assay potency score (higher = more potent) was -0.877.

What follows are sequences tested against PPP2R4 in the same assay as above. Details: shRNA.
Sequence TGGAACTGTGTGGATCTCCTTT has a sensor-assay potency score (higher = more potent) of -1.01. TTGAGGGTAAGGATGAATCCGA showed a sensor-assay potency score (higher = more potent) of -0.403. TTCATCTCGGTAATAAACAGGA was tested, and the sensor-assay potency score (higher = more potent) was 0.112. TTTAATCTGAACAGCAATGAGG was tested, and the sensor-assay potency score (higher = more potent) was -0.87. TTCTCATCCACAAAGTGTCTGG gave a sensor-assay potency score (higher = more potent) of -0.351. TTTGGAATGATGAAGTTCTGAG gave a sensor-assay potency score (higher = more potent) of -0.0141. With TTGAAGTGCTGGATCACAGGGA the sensor-assay potency score (higher = more potent) was 1.03. For TCTGCTTCCTCGGAGACTCTGT, the sensor-assay potency score (higher = more potent) was 0.193. TTTAGGTAAACAGCCACCTCAG gave a sensor-assay potency score (higher = more potent) of -0.616. For TTTTGGAATGATGAAGTTCTGA, the sensor-assay potency score (higher = more potent) was -0.939. TATTTGGTCATCCACCCGGAGC gave a sensor-assay potency score (higher = more potent) of -1.25. For TTGAAGACAATAGCTATTTGGT, the sensor-assay potency score (higher = more potent) was -0.254.

Each sequence was assayed against PPP3R1 in the same assay as above. Details: shRNA.
With TTTTGTCTACAATTTGCTGTAA the sensor-assay potency score (higher = more potent) was -0.67. TTACTCGCTGTACTAAAGGATT was tested, and the sensor-assay potency score (higher = more potent) was -1.35. With AATATAGCCATCTTTATCCATG the sensor-assay potency score (higher = more potent) was -1.54. TAGCCTTTTAATTTCATCCGCA showed a sensor-assay potency score (higher = more potent) of 0.489. Sequence TTATCTGCATTTATTATGGTTT has a sensor-assay potency score (higher = more potent) of -0.79. TCTCCTTTGACACTGAACTGAG was tested, and the sensor-assay potency score (higher = more potent) was -0.401. TTTGCTGTAACTGTGTATCTTT was tested, and the sensor-assay potency score (higher = more potent) was 0.559. With TTTGTCTACAATTTGCTGTAAC the sensor-assay potency score (higher = more potent) was -1.15. TTTTTGTGGATATCTAGGCCAC showed a sensor-assay potency score (higher = more potent) of -0.626. TAAAATCACAACTAGCACTTAA was tested, and the sensor-assay potency score (higher = more potent) was -0.328. In the case of TTAAATCTCTTTCCTAGCCTTT, the sensor-assay potency score (higher = more potent) is reported as -0.556. For TTCAATAACACTTAGTTGGCTT, the sensor-assay potency score (higher = more potent) was 0.15.

What follows are sequences tested against PPY in the same assay as above. Details: shRNA.
For TATCTACGGAGATCAGCTGCAT, the sensor-assay potency score (higher = more potent) was 0.435. In the case of ATCTACGGAGATCAGCTGCATA, the sensor-assay potency score (higher = more potent) is reported as -1.14. AGCATGTTGATGTATCTACGGA was tested, and the sensor-assay potency score (higher = more potent) was -1.31. TCTGGTGTGGCATTGTCCCCTG gave a sensor-assay potency score (higher = more potent) of 0.0817. With TGTATCTACGGAGATCAGCTGC the sensor-assay potency score (higher = more potent) was 0.303. With TAACAGAGCCACGCAGGTGGAC the sensor-assay potency score (higher = more potent) was -1.08. TACTGGGCCATCTGCTCTGGTG showed a sensor-assay potency score (higher = more potent) of -1.25. ATCAGCTGCATACTGGGCCATC showed a sensor-assay potency score (higher = more potent) of -1.61. For TGTAGTAACAGAGCCACGCAGG, the sensor-assay potency score (higher = more potent) was -1.22. TGTTGATGTATCTACGGAGATC gave a sensor-assay potency score (higher = more potent) of -1.64. TCCTCTTTGTGTCTTTTCCCAT gave a sensor-assay potency score (higher = more potent) of -1.36. TGATGTATCTACGGAGATCAGC showed a sensor-assay potency score (higher = more potent) of -1.04.
